# Source: PubChem BioAssay
# KKLEB cytotox: counter-screen for CF NF-kB inhibitors: cytotoxicity. KKLEB CF airway cells viability, ATPlite luminescence, overnight; active compounds read low; cells stimulated with P. aeruginosa culture filtrate. activity change (cytotoxicity), % at 5 µM. 360,000 tested, 0.36% active. AID 602141;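 active = corrected activity change at or below -50% at 5 µM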
# TWEAK-Fn14 inh: TWEAK-Fn14 signaling inhibition | TWEAK-stimulated Fn14 reporter cells, luciferase luminescence, 8 h | inhibition, % at 10 µM | 360,000 tested, 2% active | AID 1159606; in the data active = inhibition above about 50%
# HIF-2a block: blocks HIF-2a reporter activity; AID 624352; 360,000 tested, 0.72% active; inhibition, % at 18.8 µM; 786-0 RCC cells HIF-2a reporter, luciferase luminescence, overnight;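 active = inhibition of the luminescence signal of 40% or more relative to plate controls, in a single-dose primary screen at 18.75 µM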
# CF NFkB block: blocks PAF-induced NF-kB reporter in cystic fibrosis cells; KKLEB NF-kB-GFP reporter, GFP fluorescence overnight; inhibition, % at 5 µM; 360,000 tested, 0.86% active; AID 588850;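 active = at least 50% inhibition at 5 µM, scaled per plate between neutral and stimulator controls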;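 note: PAF is a Pseudomonas aeruginosa culture filtrate used as stimulus; plate controls were PAF-stimulated DMSO wells for no effect and unstimulated DMSO wells for full effect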
# TROY NFkB inh: blocks TROY-dependent signaling in reporter cells | AID 1347056 | Q293 LMP1-TROYcd NF-kB luciferase reporter, 4 h | 360,000 tested, 0.98% active | inhibition, % at 10 µM;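 active = compounds whose plate-normalised and pattern-corrected inhibition of the luciferase reporter signal at the single screening dose is 50% or more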
# Peg3 promoter: reduces Peg3 promoter-driven luciferase expression in HeLa; inhibition, % at 20 µM; HeLa PEG-Prom luciferase reporter, luminescence, overnight; 360,000 tested, 1.7% active; AID 588405;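 active = inhibition of at least 50% at 20 µM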
# CF NFkB inh conf: CF NF-kB inhibition confirmation, single concentration. 1,300 tested, 64% active. inhibition, % at 5 µM. KKLEB CF airway cells, PAF-induced NF-kB-GFP fluorescence, overnight. shares compounds with CF NFkB block; in the data active = inhibition above about 40%;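 note: stimulus PAF is a Pseudomonas aeruginosa filtrate and not platelet activating factor; plate controls were DMSO wells with stimulus for no effect and unstimulated DMSO wells for full effect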
# Starred values were filed as active, the others as inactive; x = no result shown. Sampled rows, rich in hits. Any-hit rate of the full collection: about 4%.
SMILES,KKLEB cytotox,TWEAK-Fn14 inh,HIF-2a block,CF NFkB block,TROY NFkB inh,Peg3 promoter,CF NFkB inh conf
CC(=O)NC(CC(C)C)C(=O)NC(Cc1ccccc1)C(=O)CCl (stereo not given),-21,10,-9,52*,10,32,56*
COc1nc(=O)n(C2C=CC(=O)O2)cc1F (stereo not given),-18,64*,-4,87*,-12,27,23
COC(=O)c1cc(NC(=O)Nc2cccc(Cl)c2)ccc1Cl,-30,78*,-294,50*,37,-71,35
CCOC(=O)c1c(C)cc2c(CO)n[nH]c(=O)c2c1C,-14,29,10,51*,20,27,48*
CCN(CC(=O)NC1CCS(=O)(=O)C1)C(C)C(=O)Nc1ccc(F)cc1 (stereo not given),-16,17,-5,-5,7,19,x
Cc1nn(-c2ccccc2)c(N2CCCC2)c1/C=N/NC(=O)c1cc(-c2ccccc2)nc2ccccc12,-8,21,20,55*,9,55*,66*
CC1C(=O)N2CCCc3cc(S(=O)(=O)N4CCC(C(N)=O)CC4)cc1c32 (stereo not given),22,9,3,-31,3,3,x
CCN1CCN(Cc2c(O)ccc3c2O/C(=C\c2ccccc2)C3=O)CC1,3,3,14,-12,-6,14,x
Cc1ccc(NC(=O)c2cc(C(=O)c3cc(Cl)ccc3O)cn(-c3ccc(C)cc3)c2=O)cc1,-11,24,-3,55*,12,45,56*
Oc1cc(NCc2ccc(F)cc2)cc2cccnc12,25,-2,1,51*,-12,8,39
COc1ccc(Nc2nc(-c3cccs3)nc3ccccc23)cc1S(=O)(=O)N1CCOCC1,-36,97*,-83,90*,27,55*,103*
CCN1C(=O)[C@H]2[C@@H](c3ccc(OC)cc3)N[C@]3(CCCN(Cc4ccc(C)cc4)C3=O)[C@H]2C1=O,10,12,0,-6,-15,-1,x
O=C1c2ccccc2C(c2nnnn2Cc2ccccc2)N1Cc1ccc2c(c1)OCO2 (stereo not given),x,8,3,x,-13,x,x
CC(C)CC(=O)NC(c1cccs1)c1ccc2cccnc2c1O (stereo not given),-11,-23,-50,6,24,31,x
CC(C)C[C@H]1CNC(=O)C(=O)N1C[C@H](C)NC(=O)Cc1ccccc1,-2,3,11,2,3,-8,x
Cn1c(N2CCN(C(c3ccccc3)c3ccccc3)CC2)nc2c1c(=O)[nH]c(=O)n2C,-17,23,12,69*,9,43,84*
COC(=O)c1ccc(C(=O)Nc2ccc3nc(-c4ccncc4)[nH]c3c2)cc1,9,35,3,-16,-6,-6,x
O=Cc1cc(OCc2ccccc2)ccc1[B-](F)(F)F,-4,2,-16,-5,-8,-10,x
CCN(CC)CCCOc1ccc(Cl)c(Cl)c1,1,-6,16,1,-1,20,x
Cn1cc([N+](=O)[O-])c(C(=O)Nc2ccc(C3CCCCC3)cc2)n1,-24,0,-124,52*,-40,-35,-175
Cc1cccc2sc(N(CCCN(C)C)C(=O)c3ccc(S(=O)(=O)N4CCc5ccccc5C4)cc3)nc12,-25,-120,14,33,-48,30,x
COc1cc(C(O)c2nc(-c3csc4ccccc34)cs2)ccc1F (stereo not given),-3,5,-84,-1,3,-25,x
Cc1ccc(S(=O)(=O)N2c3ccccc3OC(C(=O)OC(C)(C)C)(C(=O)OC(C)(C)C)C2CC(=O)c2ccccc2)cc1 (stereo not given),x,x,-6,x,x,x,x
O=C(CN1C(=O)CCC1=O)Nc1nc(-c2nc3ccccc3s2)cs1,0,83*,-260,71*,-6,-251,92*
O=C(c1ccco1)N1N=C(c2ccccc2O)CC1c1cccs1 (stereo not given),-5,6,-11,-19,-9,6,x
SMILES,KKLEB cytotox,TWEAK-Fn14 inh,HIF-2a block,CF NFkB block,TROY NFkB inh,Peg3 promoter,CF NFkB inh conf
CC(=O)Oc1ccc(N(C(C)=O)S(=O)(=O)c2cccs2)c2ccccc12,-12,16,-4,56*,6,8,67*
COc1ccc(-c2cc(C(F)(F)F)nc(N3CCN(c4ccc(F)cc4)CC3)n2)cc1OC,-34,-10,3,54*,-6,20,41*
COc1cc2ccc3c(CCN(C)C)cc(OC)c(OC)c3c2cc1OC,1,-8,20,-1,-10,31,x
CC(C)(C)S(=O)(=O)c1nc2ccccc2s1,-12,4,6,-1,-10,-5,x
O=C(NCCCSc1ccccc1)c1cc(Br)ccc1O,-36,51*,-9,55*,35,42,79*
O=C(NCc1ccccc1F)C1CCCN1C(=O)Nc1ccc(F)cc1 (stereo not given),-6,9,13,-6,-30,10,x
Cc1ccc(S(=O)(=O)N(C)C[C@@H]2Oc3ccc(NC(=O)CCC(F)(F)F)cc3CC(=O)N([C@@H](C)CO)C[C@@H]2C)cc1,-18,0,9,53*,31,9,43*
CCCc1nc2ccc(Br)cn2c1Cc1cccc(Cl)c1,14,-20,-28,-1,9,-49,x
CC1(C(=O)Nc2cccc(OC(F)(F)F)c2)Cc2c(-c3cccc(C(F)(F)F)c3)ccnc2O1 (stereo not given),-15,-4,10,3,-4,14,x
Cc1nc2c(O)c3c(c(O)c2nc1C)C1C=CC3CC1,-34,12,-4,83*,-6,93*,85*
CNc1ccc2ncc(-c3cccc(C(=O)N(C)C)c3)n2n1,-11,87*,9,86*,53*,23,98*
S=C(Nc1ccc(Br)cc1)Nc1ccc2c(c1)OCCO2,21,-13,-268,-12,-6,-251,x
Cc1ccc(CNc2ncnc3ccc(-c4ccc(CO)o4)cc23)o1,-34,0,34,53*,-8,28,81*
C[C@H](CO)N1C[C@H](C)[C@@H](CN(C)C(=O)Nc2ccc3c(c2)OCO3)Oc2c(NC(=O)Nc3ccc(C(F)(F)F)cc3)cccc2C1=O,-18,24,-20,80*,18,60*,91*
CC1=Nc2ccccc2/C1=C/c1c(C)[nH]c2ccccc12,-22,8,25,53*,-1,91*,-60
CNc1nc(-c2ccc3c(c2)CCN3C(=O)CC(C)(C)C)c(C)s1,2,-21,-111,0,34,-59,x
CNCc1ccccc1Sc1cccc2ccccc12,2,13,17,-7,12,19,x
COc1ccccc1NC(=O)c1cc2c(CO)cnc(C)c2oc1=Nc1ccc(OC)c(OC)c1,-49,-17,1,86*,-20,56*,85*
Cc1ccc(-n2c(SCC(=O)O)nc3sc4c(c3c2=O)CCCC4)cc1,14,10,17,-19,0,8,x
